Values without a mark were called inactive. Calls come from the whole dose curve.
Molecular target: Gonadotropin-releasing hormone receptor (Homo sapiens) (UniProt P30968)
Experiment: Human gonadotropin-releasing hormone receptor (GnRHR) small molecule agonists, calcium flux assay in GnRHR-HEK293 cells (AID 1920063); note: nearly all actives have a fitted effect of over 35% in size
Settings: calcium flux fluorescence, agonist mode; series mostly up to 57.6 µM; activity change: at the top concentration
How it was run: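 Calcium-dye fluorescence, Ex/Em=480/540, recorded every 1 sec over 3 min after compound addition to GnRHR-HEK293 cells. Cells had been seeded 18 hours earlier and dye-loaded for 1 hour at 37 C. Fifteen concentrations, triplicates.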
% is set by controls: 0 for no effect and ±100 for the full control effect.

Sequence of Gonadotropin-releasing hormone receptor (Homo sapiens) (P30968 whole entry, looked up): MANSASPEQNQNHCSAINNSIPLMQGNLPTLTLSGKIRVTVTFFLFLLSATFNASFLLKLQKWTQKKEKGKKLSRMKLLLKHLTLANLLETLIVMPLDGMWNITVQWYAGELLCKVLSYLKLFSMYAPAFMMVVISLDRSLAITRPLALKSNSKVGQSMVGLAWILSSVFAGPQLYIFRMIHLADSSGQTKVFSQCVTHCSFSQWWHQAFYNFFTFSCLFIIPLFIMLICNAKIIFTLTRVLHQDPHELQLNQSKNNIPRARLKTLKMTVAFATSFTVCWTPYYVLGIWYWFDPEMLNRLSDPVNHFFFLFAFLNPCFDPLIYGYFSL

Row | SMILES | activity change
1 | CCOC(=O)C1=NN(c2ccccc2)C(=O)C1 | -0.047%
2 | C=C(C)CS(=O)(=O)O | -1.2%
3 | O=C(Cl)c1c(Cl)cccc1Cl | 1.18%
4 | Cc1ccc2c(c1)CCCN2 | -0.462%
5 | Cc1nc2ccc(CN(C)c3ccc(C(=O)N[C@@H](CCC(=O)O)C(=O)O)s3)cc2c(=O)[nH]1 | -0.0796% [at 26.4 µM, stronger effect = higher value]
6 | CCCCCCCCCCCCCOC(=O)CCSCCC(=O)OCCCCCCCCCCCCC | 1.53% [at 11.8 µM, stronger effect = higher value]
7 | O=C=NCC1CCCC(CN=C=O)C1 (stereo unspecified) | 1.3%
8 | OC/C=C/c1ccccc1 | 0.104%
9 | CC(C)=CC=O | 3.32%
10 | CC(=O)c1ccc(C)cc1 | -0.263%
11 | CCCCCCCCCCCCOC(C)=O | 0.252%
12 | CC1=C(C(=O)O)N2C(=O)[C@@H](NC(=O)[C@H](N)C3=CCC=CC3)[C@H]2SC1 | 0.573% [at 26.4 µM, stronger effect = higher value]
13 | Oc1cc2ccccc2c2ccccc12 | -0.42%
14 | CC(C)(C)c1ccc(N)cc1 | 1.57%
15 | O=C1CCC(=O)N1Cl | 0.576%
16 | COc1ccc(CCO)cc1 | -0.4%
17 | CC(=O)OCC1=C(C(=O)O)N2C(=O)[C@@H](NC(=O)CSc3ccncc3)[C@H]2SC1 | -0.205% [at 26.4 µM, stronger effect = higher value]
18 | COC(=O)C(C)=O | 0.304%
19 | SC1CCCC1 | -1.35%
20 | CC(O)CC(C)O (stereo unspecified) | 0.785%
21 | CN1C(C)(C)CC(O)CC1(C)C | 2.05%
22 | CC(C)CCC(=O)CCC(C)C | 1.03%
23 | CCCCCCCCCCCCCCC | -0.556%
24 | Nc1ccc2cc(S(=O)(=O)O)cc(O)c2c1N=Nc1ccccc1C(F)(F)F | 0.288%
25 | CO/N=C1\CN(c2nc3c(cc2F)c(=O)c(C(=O)O)cn3C2CC2)CC1CN (stereo unspecified) | 1.48% [at 26.4 µM, stronger effect = higher value]
26 | C=C(C)C(=O)OCCOP(=O)(O)OCCOC(=O)C(=C)C | -0.873%

Source: PubChem BioAssay (Tox21)
